High-throughput results deposited in PubChem BioAssay by National Center for Advancing Translational Sciences (NCATS).
In the library only some 7.4% were active in any assay of this set; here they are far more common.
hNpr1 antagonist: human Npr1 receptor antagonism; 1.6% of 76,000 active; Potency, µM (titrated, usually from 46.3 µM), inactives show at the top dose activity change, negative = inhibition, actives largely listed as inhibitors; HEK293 hNpr1 GloSensor cGMP, ANP-stimulated luminescence; calls by dose curve; also: nearly all actives have a fitted effect of over 60% in size
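Compound pre-incubated 30 min at room temperature on GloSensor-loaded HEK293 cells stably carrying hNpr1 and the pGS-40F cGMP biosensor. Stimulation uses hNppA at 0.1 nM final; luminescence is taken at baseline and 20 min post-agonist.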
NIH3T3 tox: kills NIH 3T3 cells | NIH 3T3 viability, CellTiter-Glo ATP luminescence, 48-72 h | AID 1345082 | Potency, µM (series often up to 96.7 µM), without a hit: at the top dose activity change, negative = cytotoxicity, most hits filed as inhibitors | 4.3% of 94,000 active; also: nearly all actives have a fitted effect of over 55% in size
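Luminescent ATP readout (CellTiter-Glo, 10 min RT) after 48 or 72 hr compound exposure of NIH 3T3 cells seeded at 400 cells/well in 1536-well format; quantitative HTS.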
Luciferase inh: blocks purified firefly luciferase enzyme activity. purified P. pyralis luciferase, luminescence, biochemical. Potency, µM (titrated, usually from 115 µM), hits mostly inhibitors. 2.5% of 76,000 active. AID 1347043; also: nearly all actives have a fitted effect of over 65% in size
Target sequence (P08659 whole entry, looked up): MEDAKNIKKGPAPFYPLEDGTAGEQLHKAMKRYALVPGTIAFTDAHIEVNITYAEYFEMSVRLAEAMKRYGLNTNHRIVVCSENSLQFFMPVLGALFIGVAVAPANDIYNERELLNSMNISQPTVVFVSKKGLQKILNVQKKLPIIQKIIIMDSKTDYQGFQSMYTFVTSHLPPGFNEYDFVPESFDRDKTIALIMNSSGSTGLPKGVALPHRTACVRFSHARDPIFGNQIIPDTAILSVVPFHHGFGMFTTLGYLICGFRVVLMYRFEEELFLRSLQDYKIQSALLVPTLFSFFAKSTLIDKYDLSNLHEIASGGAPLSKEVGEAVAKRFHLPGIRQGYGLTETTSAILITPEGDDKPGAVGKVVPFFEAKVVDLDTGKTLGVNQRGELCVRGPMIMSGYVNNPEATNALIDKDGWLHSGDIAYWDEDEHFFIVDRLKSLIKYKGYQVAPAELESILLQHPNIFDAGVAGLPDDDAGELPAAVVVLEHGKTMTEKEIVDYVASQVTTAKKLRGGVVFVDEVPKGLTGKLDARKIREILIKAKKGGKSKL
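Inhibitors were tested against purified firefly luciferase in a biochemical, low-substrate format (both substrates at 10uM) and luminescence measured with a CCD imager.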
SNCA expr inhib: reduces expression of the alpha-synuclein gene; AID 1671194; Potency, µM (titrated, usually from 57.2 µM), for the others: at the highest dose activity change, negative = inhibition, actives largely listed as inhibitors; HEK-293 SNCA-luciferase knock-in, luminescence, 24 h; 0.17% of 140,000 active;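 also: plate controls were DMSO cells for no effect and cell-free wells for full effect; nearly all actives have a fitted effect of over 45% in size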
HEK cytotox: cytotoxic compounds in HEK 293 cells; Potency, µM (top dose mostly 115 µM), without a hit: top-dose activity change, negative = cytotoxicity, hits mostly inhibitors; HEK 293 viability, ATP luminescence (CellTiter-Glo), 48-72 h; 6.6% of 94,000 active; AID 1345083; also: nearly all actives have a fitted effect of over 60% in size
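Luminescence from cellular ATP, measured with CellTiter-Glo, indicates HEK 293 viability. Cells plated at 250 cells/well are treated with compound for 48 or 72 hr at 37 degree Celsius before reagent addition.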
HEK293 viab: cell viability loss counter-screen | 0.12% of 150,000 active | Potency, µM (titrated, usually from 57.1 µM), inactives show at the highest dose activity change, negative = cytotoxicity, hits mostly cytotoxic | HEK-293-SNCA-luc viability, GF-AFC fluorescence, 24 h;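 also: 0% = DMSO-treated cells and -100% = medium-only wells without cells; nearly all actives have a fitted effect of over 30% in size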
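Cytotoxicity counterscreen: after 24 h compound treatment of genome-edited SNCA-luciferase HEK-293 cells, live-cell protease substrate GF-AFC read by fluorescence after 30 min; activity scaled between DMSO (0%) and medium-only (-100%), curves Hill-fitted.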
Active calls of the source: *; i = inactive; ? = inconclusive; / = not tested or not shown; [ ] = dose if it differs, or a comment. Unless noted, calls follow the shape of the dose curve; as a rule, active = well fitted curve in the direction sought with a large enough effect; inconclusive = small, poorly fitted or top-dose-only effect, or another doubt; inactive = no such curve, though single readings can be large; an effect the other way counts as inactive or inconclusive. Unless noted, % is scaled to controls: 0 for no effect and ±100 for the full control effect; potency is read from the fitted curve at half-maximal effect.

SMILES	hNpr1 antagonist	NIH3T3 tox	Luciferase inh	SNCA expr inhib	HEK cytotox	HEK293 viab
COc1ccc(-c2[nH]nc3ncc(-c4cccnc4OC)nc23)c(C)c1	-2%[70.6 µM]	?	i	1%[87.6 µM]	100µM*	6%[87.6 µM]
NC(=O)Cc1c[nH]c2ncc(-c3ccc4c(c3)OCO4)cc12	-4%[70.6 µM]	45µM*	63µM*	13%[87.6 µM]	-11%[172 µM]	11%[87.6 µM]
COc1ccc(-c2cc(-c3cccnc3)c3cncn3c2)cc1OC	0%[70.6 µM]	35µM*	i	31%[87.6 µM]	?	1%[87.6 µM]
C[S+](=O)([O-])c1ccc(-c2cc(C(=O)NC3CCCC3)nn3cccc23)cc1	/	?	/	?	?	-28%
CCN(CC)C(=O)c1cc(-c2ccccc2C(F)(F)F)nc2c1cnn2C	/	-18%	/	/	?	/
C=CCn1cc2c3c(cccc31)[C@H](CC(C)C)N[C@H](C(=O)NCc1ccccc1)C2	-17%[70.6 µM]	?	i	1%[87.6 µM]	?	-19%[87.6 µM]
COc1ccc(N2CCN(C(=O)Cn3c(-c4cccc(Cl)c4)nc(C)c(CCO)c3=O)CC2)cc1	-13%	-13%	i	-25%	45µM*	-12%
CC(C)CCN1CCOc2cc([S+](=O)([O-])Nc3cccnc3)ccc2C1	-19%[70.6 µM]	28µM*	i	14%[87.6 µM]	?	-4%[87.6 µM]
CCCCNC(=O)CN1C(=O)COc2ccc(S(=O)(=O)N3CCCC3)cc21	/	/	/	-3%	/	-19%
Cc1noc(C)c1CCC(=O)N1CCC2(CC1)CC(CCOCC1CC1)CCO2 (stereo not given)	/	-31%	/	-11%	-28%	1%
Cn1ncc2c(C(=O)NCc3cccs3)cc(-c3ccccc3)nc21	/	?	/	?	?	5%
O=C(NC1CCC(O)CC1)C1CCCN(c2nc(-c3ccccc3)nc3c2CCC3)C1 (stereo not given)	-3%	?	i	50%	?	-22%
O=C(Cc1ccc(F)cc1)NC1CN(c2ccnc3ccnn23)C1	/	-29%[138 µM]	/	-2%[87.6 µM]	-27%[172 µM]	4%[87.6 µM]
CCN(CC)C(=O)c1cccc(-c2ccc(OCCn3ccnc3)cc2)c1	-25%	?	i	1%	45µM*	-5%
COc1ccc(C(=O)N2CCCC2C(=O)N2CCC(N3CCCC3=O)CC2)cc1 (stereo not given)	/	2%	/	2%	i	1%
CC(C)c1ccc(Nc2n[nH]c(C(O)C3CC3)n2)cc1 (stereo not given)	-17%[70.6 µM]	?	16µM*	71%[87.6 µM]	?	7%[87.6 µM]
O=C(C1CCCN(Cc2cccc(-c3ccsc3)c2)C1)N1CCN(c2ncccn2)CC1 (stereo not given)	/	?	/	/	32µM*	/
Cc1cccc(NC(=O)c2c(NC(=O)c3cccs3)sc3c2CCC(C)C3)c1 (stereo not given)	/	/	/	5%	/	-2%
Cc1ccc(Nc2ccnc(N3CCCC3C(=O)N3CCN(Cc4ccccc4)CC3)n2)cc1 (stereo not given)	/	35µM*	/	4%	14µM*	-20%[12.5 µM]
Cc1ccc(C(=O)N2CCc3onc(-c4cccc5ccccc45)c3C2)cc1	-4%	?	i	?	40µM*	?
CC(C)(C)c1nnc2ccc(C(=O)NCCc3ccc(Cl)cc3)cn12	/	-20%	/	7%	-6%	7%
COc1ccc(-c2noc(Nc3cc(OC)c(OC)c(OC)c3)n2)cc1OC	-28%	?	i	131%	22µM*	?
COc1ccccc1CN1CCc2nc(C(=O)Nc3nc(C)cs3)oc2CC1	-12%[70.6 µM]	?	25µM*	39%[87.6 µM]	?	2%[87.6 µM]
COc1ccccc1NC(=O)c1cc2c(N3CCSCC3)nc(C)cn2n1	2%	-10%	i	-6%	50µM*	3%
Cc1cnc(-c2ccccc2)n1C1CCN(C(=O)CC2CCCCC2)C1 (stereo not given)	/	?	/	12%	-10%	-2%
SMILES	hNpr1 antagonist	NIH3T3 tox	Luciferase inh	SNCA expr inhib	HEK cytotox	HEK293 viab
O=C(Cc1cccnc1)N1CCC2(CC1)CC(N1CCN(c3ccccn3)CC1)CCO2 (stereo not given)	/	-24%	/	-11%	?	-7%
Fc1ccccc1Nc1cnc2ccc(-c3ccccc3)nn12	-8%[70.6 µM]	?	i	?	100µM*	-2%[87.6 µM]
O=C(C1CCCC1)N1CCCC(C(=O)N2CCCC2c2nc3ccncc3[nH]2)C1 (stereo not given)	/	-11%	/	15%	-12%	6%
O=C(c1ccccc1Cl)N1CCC(C(=O)N2CCC(N3Cc4cccn4C3=O)CC2)CC1	/	-22%	/	2%	-27%	-2%
CCC1Oc2ccc(NS(=O)(=O)c3ccccc3)cc2CN(Cc2ccc(F)cc2)C1=O (stereo not given)	-5%	?	i	4%	35µM*	8%
O=C(c1cc2n(n1)CC(c1ccc(Cl)cc1)OC2)N1CCN(c2ccccc2Cl)CC1 (stereo not given)	-25%	?	i	?	28µM*	7%
COc1ccc(Nc2ccnc(N3CCN(C(=O)c4ccccc4OC)CC3)n2)cc1	/	?	/	8%	?	-25%
C=C(C=O)[C@]1(O)C[C@@]2(C)C(=CC1=O)C=C[C@H](OC(=O)/C=C/C=C/[C@H](C)CC)[C@@H]2C	/	/	/	/	/	8.2µM*
O=C(O)CCn1ncc2cc(OCC3CCN(c4ncccn4)CC3)ccc21	3%[70.6 µM]	50µM*	63µM*	2%[87.6 µM]	-11%[172 µM]	3%[87.6 µM]
COc1ccc(-c2ccc3c(c2)C(=O)N2CC[C@H](NS(=O)(=O)c4cccs4)[C@H]2C(=O)N3)cc1	?	?	?	-13%	22µM*	-16%
O=C(Nc1ccc2nc(SCc3ccccc3)sc2c1)c1ccccc1F	/	/	/	38%	/	16%
CC(C)C[C@@H]1N[C@H](C(=O)O)Cc2cn(CC3CC3)c3cccc1c23	?	?	i	-11%[87.6 µM]	?	-11%[87.6 µM]
O=C(NCc1cccc(C(F)(F)F)c1)C1CN(C2CCCCC2)C(=O)N1 (stereo not given)	/	?	/	-2%	?	13%[12.5 µM]
COC1CCC(C(=O)N2CC(COc3ccccc3)C3(C2)CN(c2ccccc2)C3)CC1 (stereo not given)	-9%[70.6 µM]	89µM*	i	?	89µM*	-25%[87.6 µM]
COC(=O)[C@@H]1Cc2c([nH]c3ccccc23)[C@H]2C[C@@H](NCCCn3ccnc3)C[C@@H](c3ccc(Cl)c(F)c3)N21	0%	25µM*	i	-6%	28µM*	1%
CCCN1CCC(N2CCC3(CC2)CC(C(=O)N2CCOCC2)N(C)C3)CC1 (stereo not given)	/	-21%	/	4%	-2%	1%
